Reference: the supplement of paper PMC8728848
Many of the other results were omitted from the sample, so the strongest signals are more common in it than they were.

What was measured:
Test in all cases: glycan array binding signal (z-score within array); higher = stronger binding
[1] = system: Neu5Ac(a2-3)Gal(b1-3)GalNAc6S; details: glycan notation: IUPAC condensed, linker removed
Summary of the method: (§1)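 Columns mapping to the same glycan were averaged after glycan names were converted to IUPAC-condensed notation. The data come from 3228 arrays in the Consortium for Functional Glycomics database, limited to those with an available protein sequence. Binding is reported as a within-array Z-score averaged across arrays of one protein sequence and across linkers.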

Man(b1-4)GlcNAc = details: glycan notation: IUPAC condensed, linker removed
Summary of the method: as §1

[2] = system: Man(a1-2)Man(a1-3)[Man(a1-2)Man(a1-6)]Man; details: glycan notation: IUPAC condensed, linker removed
Summary of the method: as §1

[3] = system: Man(a1-3)[Man(a1-6)]Man(a1-6)[Man(a1-3)]Man(b1-4)GlcNAc(b1-4)GlcNAc; details: glycan notation: IUPAC condensed, linker removed
Summary of the method: as §1

[4] = system: Man(a1-3)[Man(a1-6)]Man(a1-6)[Man(a1-3)]Man; details: glycan notation: IUPAC condensed, linker removed
Summary of the method: as §1

[5] = system: Man(a1-3)[Man(a1-6)]Man(b1-4)GlcNAc(b1-4)[Fuc(a1-6)]GlcNAc; details: glycan notation: IUPAC condensed, linker removed
Summary of the method: as §1

[6] = system: Neu5Ac(a2-3)Gal(b1-3)GalNAc; details: glycan notation: IUPAC condensed, linker removed
Summary of the method: as §1

[7] = system: Neu5Ac(a2-3)Gal(b1-3)GlcNAc(b1-2)Man(a1-3)[Neu5Ac(a2-3)Gal(b1-3)GlcNAc(b1-2)Man(a1-6)]Man(b1-4)GlcNAc(b1-4)GlcNAc; details: glycan notation: IUPAC condensed, linker removed; mutation: R125K
Summary of the method: as §1

[8] = system: Neu5Ac(a2-3)Gal(b1-3)GalNAc(b1-3)Gal(a1-4)Gal(b1-4)Glc; details: glycan notation: IUPAC condensed, linker removed
Summary of the method: as §1

[9] = system: Neu5Ac(a2-3)Gal(b1-3)GlcNAc(b1-2)Man(a1-3)[GlcNAc(b1-4)][Neu5Ac(a2-3)Gal(b1-3)GlcNAc(b1-2)Man(a1-6)]Man(b1-4)GlcNAc(b1-4)GlcNAc; details: glycan notation: IUPAC condensed, linker removed
Summary of the method: as §1

[10] = system: Man(a1-3)[Man(a1-6)]Man(a1-6)[Man(a1-2)Man(a1-3)]Man(b1-4)GlcNAc(b1-4)GlcNAc; details: glycan notation: IUPAC condensed, linker removed
Summary of the method: as §1

[11] = system: Neu5Ac(a2-3)Gal(b1-3)GalNAc(b1-3)Gal(b1-4)GlcNAc; details: glycan notation: IUPAC condensed, linker removed
Summary of the method: as §1

[12] = system: Man(a1-2)Man(a1-3)[Man(a1-2)Man(a1-6)]Man(a1-6)[Man(a1-3)[Man(a1-6)]Man(a1-6)]Man(b1-4)GlcNAc(b1-4)GlcNAc; details: glycan notation: IUPAC condensed, linker removed
Summary of the method: as §1

[13] = system: Man(a1-2)Man(a1-3)[Man(a1-6)]Man(a1-6)[Man(a1-2)Man(a1-3)]Man(b1-4)GlcNAc(b1-4)GlcNAc; details: glycan notation: IUPAC condensed, linker removed
Summary of the method: as §1

[14] = system: Man(a1-2)Man(a1-6)[Man(a1-3)]Man(a1-6)[Man(a1-2)Man(a1-2)Man(a1-3)]Man(b1-4)GlcNAc(b1-4)GlcNAc; details: glycan notation: IUPAC condensed, linker removed
Summary of the method: as §1

[15] = system: Man(a1-2)Man(a1-6)[Man(a1-3)]Man(a1-6)[Man(a1-2)Man(a1-2)Man(a1-3)]Man; details: glycan notation: IUPAC condensed, linker removed
Summary of the method: as §1

Man(a1-3)[Man(a1-6)]Man = details: glycan notation: IUPAC condensed, linker removed
Summary of the method: as §1

[16] = system: Neu5Ac(a2-3)Gal(b1-3)GalNAc(b1-4)[Neu5Ac(a2-3)]Gal(b1-4)Glc; details: glycan notation: IUPAC condensed, linker removed
Summary of the method: as §1

[17] = system: Neu5Ac(a2-3)Gal(b1-3)GalNAc(b1-4)[Neu5Ac(a2-8)Neu5Ac(a2-3)]Gal(b1-4)Glc; details: glycan notation: IUPAC condensed, linker removed
Summary of the method: as §1

Man(a1-6)Man = details: glycan notation: IUPAC condensed, linker removed
Summary of the method: as §1

Neurocan (Homo sapiens), O14594, sequence (O14594 other isoform, or with tags, fused parts or gaps): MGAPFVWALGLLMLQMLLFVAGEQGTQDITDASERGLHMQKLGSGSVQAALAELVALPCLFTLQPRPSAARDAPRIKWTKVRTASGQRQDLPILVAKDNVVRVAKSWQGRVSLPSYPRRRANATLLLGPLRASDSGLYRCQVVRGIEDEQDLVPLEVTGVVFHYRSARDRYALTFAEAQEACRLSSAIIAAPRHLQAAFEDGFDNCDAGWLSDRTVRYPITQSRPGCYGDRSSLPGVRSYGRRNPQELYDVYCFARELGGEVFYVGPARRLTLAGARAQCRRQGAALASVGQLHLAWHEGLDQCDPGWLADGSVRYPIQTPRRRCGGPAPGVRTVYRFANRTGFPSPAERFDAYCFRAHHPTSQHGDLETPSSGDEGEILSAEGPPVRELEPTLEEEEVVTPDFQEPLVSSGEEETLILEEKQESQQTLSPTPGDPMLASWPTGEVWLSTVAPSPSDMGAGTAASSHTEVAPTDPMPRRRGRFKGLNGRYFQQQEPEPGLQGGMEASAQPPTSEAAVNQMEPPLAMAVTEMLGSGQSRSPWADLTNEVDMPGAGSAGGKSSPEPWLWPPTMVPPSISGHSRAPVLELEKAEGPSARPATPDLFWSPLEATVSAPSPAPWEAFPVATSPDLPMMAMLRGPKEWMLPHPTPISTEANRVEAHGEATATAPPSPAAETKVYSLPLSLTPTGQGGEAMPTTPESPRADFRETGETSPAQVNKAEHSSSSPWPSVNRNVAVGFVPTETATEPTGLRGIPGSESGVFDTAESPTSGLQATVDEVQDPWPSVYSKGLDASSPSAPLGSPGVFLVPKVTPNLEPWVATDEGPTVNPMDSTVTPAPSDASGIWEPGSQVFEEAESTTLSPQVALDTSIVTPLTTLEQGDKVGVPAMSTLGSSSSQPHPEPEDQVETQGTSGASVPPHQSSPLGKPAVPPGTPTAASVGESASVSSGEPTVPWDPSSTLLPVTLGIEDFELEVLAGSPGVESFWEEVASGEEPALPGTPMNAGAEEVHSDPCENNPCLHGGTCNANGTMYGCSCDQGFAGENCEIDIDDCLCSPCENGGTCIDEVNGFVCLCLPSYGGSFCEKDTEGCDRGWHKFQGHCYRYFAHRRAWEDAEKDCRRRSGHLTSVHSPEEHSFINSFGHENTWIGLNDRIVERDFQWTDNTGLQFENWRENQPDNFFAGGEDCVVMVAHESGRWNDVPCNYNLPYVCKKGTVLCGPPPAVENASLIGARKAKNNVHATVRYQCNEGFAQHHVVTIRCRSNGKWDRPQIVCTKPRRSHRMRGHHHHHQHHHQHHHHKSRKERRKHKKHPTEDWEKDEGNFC
Avaren (Actinomycete K97), sequence (chain, as listed by the source): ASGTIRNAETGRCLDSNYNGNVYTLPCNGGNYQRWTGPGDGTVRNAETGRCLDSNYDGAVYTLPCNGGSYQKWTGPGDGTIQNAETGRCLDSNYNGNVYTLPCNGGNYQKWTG
Aggrecan (Rattus norvegicus), NP_071526, sequence (chain, as listed by the source): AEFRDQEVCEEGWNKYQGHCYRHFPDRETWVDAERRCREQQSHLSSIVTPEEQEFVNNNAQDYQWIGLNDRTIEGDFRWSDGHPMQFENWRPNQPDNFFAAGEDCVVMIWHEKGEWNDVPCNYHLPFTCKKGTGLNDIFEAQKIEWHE
6RG (Lolium perenne), B9U140, sequence (B9U140 entry or part of it): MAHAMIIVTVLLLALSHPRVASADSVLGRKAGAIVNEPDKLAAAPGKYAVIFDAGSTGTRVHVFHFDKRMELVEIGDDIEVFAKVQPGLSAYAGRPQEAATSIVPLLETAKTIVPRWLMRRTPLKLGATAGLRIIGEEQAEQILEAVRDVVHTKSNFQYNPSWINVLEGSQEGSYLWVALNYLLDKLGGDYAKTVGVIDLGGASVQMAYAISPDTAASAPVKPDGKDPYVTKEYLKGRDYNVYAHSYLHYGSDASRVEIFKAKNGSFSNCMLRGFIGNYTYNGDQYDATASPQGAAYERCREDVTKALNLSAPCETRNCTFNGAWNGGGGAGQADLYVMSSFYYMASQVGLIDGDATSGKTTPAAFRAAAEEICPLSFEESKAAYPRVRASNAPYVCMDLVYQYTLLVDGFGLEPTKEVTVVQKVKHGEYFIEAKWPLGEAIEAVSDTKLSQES
wLAT-1A (Homo sapiens), Q01650, sequence (Q01650 whole entry): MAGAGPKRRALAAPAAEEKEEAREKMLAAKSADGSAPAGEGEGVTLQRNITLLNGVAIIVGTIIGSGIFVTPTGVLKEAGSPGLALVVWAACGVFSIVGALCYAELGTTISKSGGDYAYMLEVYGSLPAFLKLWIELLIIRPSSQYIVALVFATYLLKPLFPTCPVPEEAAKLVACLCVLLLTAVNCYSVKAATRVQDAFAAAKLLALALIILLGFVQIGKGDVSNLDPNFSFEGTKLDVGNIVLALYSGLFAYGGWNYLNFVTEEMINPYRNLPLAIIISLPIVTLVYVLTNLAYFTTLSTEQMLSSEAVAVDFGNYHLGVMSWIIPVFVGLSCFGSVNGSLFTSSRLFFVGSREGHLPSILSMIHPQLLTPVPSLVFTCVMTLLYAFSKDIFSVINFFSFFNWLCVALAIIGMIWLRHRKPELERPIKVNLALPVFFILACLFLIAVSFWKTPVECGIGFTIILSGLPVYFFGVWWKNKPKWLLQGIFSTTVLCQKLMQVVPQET
C3b (Homo sapiens), P01024, sequence (P01024 23-667): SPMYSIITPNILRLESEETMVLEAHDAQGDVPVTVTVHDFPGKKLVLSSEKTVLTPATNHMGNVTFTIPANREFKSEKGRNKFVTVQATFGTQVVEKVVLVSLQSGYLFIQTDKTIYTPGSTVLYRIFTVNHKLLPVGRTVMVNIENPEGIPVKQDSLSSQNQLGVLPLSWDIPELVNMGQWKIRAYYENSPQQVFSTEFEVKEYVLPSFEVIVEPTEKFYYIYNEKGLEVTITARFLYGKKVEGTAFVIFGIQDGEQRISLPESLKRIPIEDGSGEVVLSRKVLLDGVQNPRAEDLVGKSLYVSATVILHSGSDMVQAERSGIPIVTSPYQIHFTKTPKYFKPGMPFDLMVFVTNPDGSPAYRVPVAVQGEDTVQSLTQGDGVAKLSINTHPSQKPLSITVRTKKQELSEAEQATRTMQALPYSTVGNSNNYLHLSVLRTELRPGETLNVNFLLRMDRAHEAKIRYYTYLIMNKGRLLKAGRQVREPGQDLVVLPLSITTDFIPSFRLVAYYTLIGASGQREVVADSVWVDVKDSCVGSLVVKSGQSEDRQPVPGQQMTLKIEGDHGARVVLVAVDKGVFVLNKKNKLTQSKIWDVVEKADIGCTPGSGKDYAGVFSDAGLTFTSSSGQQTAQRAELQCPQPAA
PILRb (Mus musculus), Q2YSF2, sequence (Q2YSF2 entry or part of it): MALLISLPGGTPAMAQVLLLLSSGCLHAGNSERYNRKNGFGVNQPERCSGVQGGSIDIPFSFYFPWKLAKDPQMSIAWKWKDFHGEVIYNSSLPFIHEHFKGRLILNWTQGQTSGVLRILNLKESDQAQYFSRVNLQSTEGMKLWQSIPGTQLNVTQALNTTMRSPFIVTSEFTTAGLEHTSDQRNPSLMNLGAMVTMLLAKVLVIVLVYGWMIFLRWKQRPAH
CHT (Homo sapiens), sequence (chain, as listed by the source): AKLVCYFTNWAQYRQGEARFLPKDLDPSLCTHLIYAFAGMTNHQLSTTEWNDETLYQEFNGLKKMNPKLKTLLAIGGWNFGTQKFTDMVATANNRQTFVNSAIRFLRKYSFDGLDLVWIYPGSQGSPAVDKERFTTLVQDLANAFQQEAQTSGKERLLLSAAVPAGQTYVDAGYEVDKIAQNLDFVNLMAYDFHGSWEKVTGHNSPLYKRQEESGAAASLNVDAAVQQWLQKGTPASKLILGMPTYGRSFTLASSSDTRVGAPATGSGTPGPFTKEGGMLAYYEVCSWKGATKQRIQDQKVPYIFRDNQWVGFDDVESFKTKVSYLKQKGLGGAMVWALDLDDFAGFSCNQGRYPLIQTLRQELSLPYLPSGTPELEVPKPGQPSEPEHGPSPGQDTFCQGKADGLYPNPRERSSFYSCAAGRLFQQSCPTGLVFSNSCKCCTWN
6RG (Lolium perenne), sequence (chain, as listed by the source): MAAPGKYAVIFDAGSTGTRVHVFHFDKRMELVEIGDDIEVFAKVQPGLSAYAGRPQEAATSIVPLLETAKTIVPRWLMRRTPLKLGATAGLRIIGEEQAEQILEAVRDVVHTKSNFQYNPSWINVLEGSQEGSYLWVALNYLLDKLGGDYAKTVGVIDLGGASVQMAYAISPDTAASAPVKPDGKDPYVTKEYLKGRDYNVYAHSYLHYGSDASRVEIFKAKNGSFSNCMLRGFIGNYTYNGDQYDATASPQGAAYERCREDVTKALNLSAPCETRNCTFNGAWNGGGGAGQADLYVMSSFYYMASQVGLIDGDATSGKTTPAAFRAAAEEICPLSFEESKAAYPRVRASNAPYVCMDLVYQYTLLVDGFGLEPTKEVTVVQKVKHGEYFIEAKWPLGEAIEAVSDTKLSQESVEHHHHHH

6RG (Lolium perenne)
glycan array binding signal (z-score) [1]: -0.326

PILRb (Mus musculus), Q2YSF2
glycan array binding signal (z-score) (Man(b1-4)GlcNAc): -0.166

6RG (Lolium perenne), B9U140
glycan array binding signal (z-score) [2]: -0.266
glycan array binding signal (z-score) [3]: -0.359

Siglec-8 (Homo sapiens), Q9NYZ4
glycan array binding signal (z-score) [2]: -0.204
glycan array binding signal (z-score) [4]: 0.131
glycan array binding signal (z-score) ([4]; mutation: R125K): -0.227
glycan array binding signal (z-score) [5]: -0.07
glycan array binding signal (z-score) ([6]; mutation: R125K): 4.65
glycan array binding signal (z-score) [7]: 1.23

Neurocan (Homo sapiens), O14594
glycan array binding signal (z-score) [2]: -0.053
glycan array binding signal (z-score) [4]: -0.722
glycan array binding signal (z-score) [8]: 0.009

MpAFP RI GFP (Marinomonas primoryensis)
glycan array binding signal (z-score) [9]: -0.323

Aggrecan (Rattus norvegicus), NP_071526
glycan array binding signal (z-score) [10]: 1.14
glycan array binding signal (z-score) (Man(b1-4)GlcNAc): -0.071
glycan array binding signal (z-score) [11]: -0.071

HARE (Homo sapiens), Q8WWQ8
glycan array binding signal (z-score) [12]: 2.39

Avaren (Actinomycete K97)
glycan array binding signal (z-score) [2]: 3.5
glycan array binding signal (z-score) [13]: 1.08
glycan array binding signal (z-score) [14]: 13.4
glycan array binding signal (z-score) [15]: 6.02
glycan array binding signal (z-score) [10]: -0.014
glycan array binding signal (z-score) [3]: -0.113
glycan array binding signal (z-score) (Man(a1-3)[Man(a1-6)]Man): -0.106
glycan array binding signal (z-score) [16]: -0.124
glycan array binding signal (z-score) [17]: -0.128

C3b (Homo sapiens), P01024
glycan array binding signal (z-score) [15]: -0.764
glycan array binding signal (z-score) [6]: -0.754

CHT (Homo sapiens)
glycan array binding signal (z-score) (Man(a1-3)[Man(a1-6)]Man; mutation: D138V, E140I): -0.149

wLAT-1A (Homo sapiens), Q01650
glycan array binding signal (z-score) (Man(a1-6)Man): 0.732
glycan array binding signal (z-score) (Man(b1-4)GlcNAc): 0.584
